Measurements from PubChem BioAssay (EPA / NIEHS).
Records with an inconclusive call do not appear. The source made the active and inactive calls. The calls were made as follows: active = hit-call score of the fitted dose curve at least 0.9, where 1 is the maximum; inconclusive = response in the unintended direction; inactive = score below 0.9.

read-out: Cytochrome P450 2C19 (Homo sapiens) (UniProt P33261); assay: CLD_CYP2C19_48hr: CellzDirect (CLD) Gene Expression Assay for xenobiotic metabolism (CYP2C19) at 48 hours (AID 2283700);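 also: fitted upward so actives raise CYP2C19 mRNA above the 0.2% DMSO vehicle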
Experimental: CLD_48hr is a cell-based, multiplexed-readout assay that uses hepatocyte, a human liver primary cell, with measurements taken at 48 hours after chemical dosing in a 96-well plate.CLD_CYP2C19_48hr is one of 16 assay component(s) measured or calculated from the CLD_48hr assay. It is designed to make measurements of mRNA induction, a form of inducible reporter, as detected with chemiluminescence signals by Quantitative Nuclease Protection Assay (qNPA) technology.Data from the assay component CLD_CYP2C19_48hr was analyzed at the endpoint, CLD_CYP2C19_48hr, in the positive analysis fitting direction relative to DMSO as the negative control and baseline of activity. Using a type of inducible reporter, gain-of-signal activity can be used to understand changes in the reporter gene as they relate to the gene CYP2C19. Furthermore, this assay endpoint can be referred to as a primary readout. To generalize the intended target to other relatable targets, this assay endpoint is annotated to the cyp intended target family, where subfamily is xenobiotic metabolism.
Human hepatocyte cultures were treated daily for two consecutive days with fresh dosing solutions containing appropriate concentrations of the 320 ToxCast chemicals (chemical identities were blinded to CellzDirect and other ToxCast collaborators), vehicle control (0.2% DMSO), and positive control inducers as summarized in Table 1. Due to the large number of treatment groups and chemicals examined, the ToxCast chemicals were divided into two groups (spanning two independent cultures of hepatocytes from separate donor preparations (Hu778: ToxCast plates 1 and 2; Hu776: ToxCast plates 3 and 4). Each preparation of human hepatocyte cultures was treated with respective vehicle control, medium only control, set of six positive controls/reference chemicals for the five hepatic receptor pathways, and a subset of eight of the ToxCast chemicals (indoxacarb, pyrithiobac-sodium, norflurazon, cyhalofop-butyl, methomyl, thiram, acetochlor, and propiconazole). These replicate data, coupled with internal replicates designed within the blinded ToxCast chemical library, provided additional data to evaluate interindividual differences between hepatocyte preparations and their potential impact on chemical profiles.Cell morphology and integrity were evaluated using phase-contrast microscopy as an indicator of hepatocyte cell health (Tyson & Green, 1987). Cultures for each treatment group (i.e., media, vehicle [0.2% DMSO], positive control inducers [multiple concentrations], and the ToxCast chemicals [multiple concentrations]) were observed and cell morphology was assessed relative to vehicle control cultures at each harvest time point (0, 6, 24, or 48 h). […] Images were evaluated at the conclusion of the study to assess changes in cell integrity and account for the effects of chemical exposure on uncharacteristic changes in concentration-dependent gene expression profiles. The results from these determinations of apparent cytotoxicity were annotated (yes/no) alongside the corresponding qNPA data for reference.At the conclusion of each treatment period, hepatocyte cultures (96-well) were washed with 1 volume of HBSS, lysed by addition of 25 ul ArrayPlate lysis buffer (HTG, Tucson, AZ), and 70 ul/well of Denaturation Oil, denatured by incubation at 95C for 10 min, and frozen at approximately -70C until analysis by nuclease protection assay (qNPA) (Roberts et al., 2007). For qNPA analysis, cell lysates were thawed at 50C for approximately 30 min, qNPA probes were added, and samples were incubated at 95C for 10 min to begin the detection process by denaturing the target RNA, dissociating the duplexes and secondary structure hybridization. At the conclusion of the hybridization period, S1 nuclease reagent was added to each sample to digest all nonprotected nucleotides at 50C for 60-90 min. […]

Sequence of Cytochrome P450 2C19 (Homo sapiens) (P33261 whole entry, looked up): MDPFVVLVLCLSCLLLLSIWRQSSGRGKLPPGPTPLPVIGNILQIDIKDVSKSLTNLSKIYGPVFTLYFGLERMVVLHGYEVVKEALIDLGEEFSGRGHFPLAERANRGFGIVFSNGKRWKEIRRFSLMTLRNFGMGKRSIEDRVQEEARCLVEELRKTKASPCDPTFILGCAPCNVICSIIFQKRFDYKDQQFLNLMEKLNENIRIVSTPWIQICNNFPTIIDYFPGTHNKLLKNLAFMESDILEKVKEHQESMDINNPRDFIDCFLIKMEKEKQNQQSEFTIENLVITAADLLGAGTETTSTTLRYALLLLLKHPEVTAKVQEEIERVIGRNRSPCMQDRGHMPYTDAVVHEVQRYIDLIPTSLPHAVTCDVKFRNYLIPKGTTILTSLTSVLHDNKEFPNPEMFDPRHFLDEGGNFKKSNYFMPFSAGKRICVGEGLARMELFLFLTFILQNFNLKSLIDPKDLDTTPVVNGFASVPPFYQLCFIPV

Compound | outcome
CC(C)N1C(=O)N(c2ccccc2)CSC1=NC(C)(C)C | inactive
COc1ccc(-c2ccccc2)cc1NNC(=O)OC(C)C | inactive
Cc1nc(N(C)C)nc(OC(=O)N(C)C)c1C | inactive
CC(C)Oc1cccc(NC(=O)c2ccccc2C(F)(F)F)c1 | inactive
Clc1nc(Cl)nc(Nc2ccccc2Cl)n1 | inactive
O=C1C2CC=CCC2C(=O)N1SC(Cl)(Cl)Cl (stereo not drawn) | inactive
O=C(O)c1c(Cl)ccc2cc(Cl)cnc12 | inactive
C=C(C)CN(CC)c1c([N+](=O)[O-])cc(C(F)(F)F)cc1[N+](=O)[O-] | inactive
COCC(=O)N(c1c(C)cccc1C)C(C)C(=O)OC (stereo not drawn) | inactive
CO/N=C(/C1=NOCCO1)c1ccccc1Oc1ncnc(Oc2ccccc2Cl)c1F | inactive
CC(C)(C)C(=O)C(Oc1ccc(Cl)cc1)n1cncn1 (stereo not drawn) | inactive
CN=C=S | inactive
CCOC(=O)C(C)OC(=O)c1cc(Oc2ccc(C(F)(F)F)cc2Cl)ccc1[N+](=O)[O-] (stereo not drawn) | inactive
C=CCOC(=O)C(C)(C)OC(=O)c1cc(-n2c(=O)cc(C(F)(F)F)n(C)c2=O)ccc1Cl | inactive
COC(=O)c1c(C(F)F)nc(C(F)(F)F)c(C2=NCCS2)c1CC(C)C | inactive
CCCN(CC)CC1COC2(CCC(C(C)(C)C)CC2)O1 (stereo not drawn) | inactive
CNC(=O)N(C)c1nnc(C(C)(C)C)s1 | inactive
COP(=O)(OC)O/C(C)=C/C(=O)N(C)C | inactive
O=c1n(Cl)c(=O)n(Cl)c(=O)n1Cl | inactive

Compound | outcome
Nc1cnn(-c2ccccc2)c(=O)c1Cl | inactive
CC(C)=CC1C(C(=O)OCc2coc(Cc3ccccc3)c2)C1(C)C (stereo not drawn) | inactive
CCCC(=NOCC)C1=C(O)CC(CC(C)SCC)CC1=O (stereo not drawn) | inactive
Nc1c(Cl)c(Cl)nc(C(=O)O)c1Cl | inactive
CC1(C)C(C(=O)OC(C#N)c2cccc(Oc3ccccc3)c2)C1(C)C (stereo not drawn) | inactive
CCSC(=O)N1CCCCCC1 | inactive
N#CN=C1SCCN1Cc1ccc(Cl)nc1 | inactive
CCOc1nc(F)cc2nc(S(=O)(=O)Nc3c(Cl)cccc3Cl)nn12 | inactive
CCNC(=O)NC(=O)C(C#N)=NOC | inactive
CC(C)N1C(=O)c2ccccc2NS1(=O)=O | inactive
CCN(CC)C(=O)C(C)Oc1cccc2ccccc12 (stereo not drawn) | inactive
CS(=O)(=O)c1ccc(C(=O)C2C(=O)CCCC2=O)c([N+](=O)[O-])c1 | inactive
COC(=O)NS(=O)(=O)c1ccc(N)cc1 | inactive
CC(C)C1(C)N=C(c2ncccc2C(=O)O)NC1=O (stereo not drawn) | inactive
COc1cc(Cl)c(OC)cc1Cl | inactive
N#Cc1c(Cl)cccc1Cl | inactive
COc1cc(OC)nc(NC(=O)NS(=O)(=O)c2ncccc2OCC(F)(F)F)n1 | inactive
CC1(C)CON(Cc2ccccc2Cl)C1=O | inactive
CC1(C)C(C=C(Cl)Cl)C1C(=O)OC(C#N)c1cccc(Oc2ccccc2)c1 (stereo not drawn) | inactive
